Data from the supplement of paper PMC13380429.

Tests used:
[1] = test system: Vero E6 infected with SARS-CoV-2; assay: morphology score (similarity to uninfected cells); higher = more like uninfected cells; conditions: 24 h
[2] = test system: Vero E6 infected with SARS-CoV-2; assay: SARS-CoV-2 infection rate relative to infected DMSO; higher = more infection, active = 60 or less; conditions: 24 h

Compound | morphology score [1] | SARS-CoV-2 infection rate [2]
Cc1ccc(NC(=O)C2(c3ccc4c(c3)OC(F)(F)O4)CC2)nc1-c1cccc(C(=O)O)c1 [lumacaftor] (10 µM) | 0.0696 | 114% (inactive)
CCCNC(=O)Nc1ccc(Oc2ncnc3cc(OC)c(OC)cc23)cc1Cl (10 µM) | -0.0266 | 108% (inactive)
C[C@@H](CN1CCC(Cc2ccccc2)CC1)[C@@H](O)c1ccc(O)cc1 (10 µM) | 0.157 | 98.5% (inactive)
Cc1cnc(-c2cc(N3CCN(C(=O)CCS(C)(=O)=O)CC3)ncc2Cl)c(C)c1 (10 µM) | 0.241 | 105% (inactive)
CCOC(=O)N1c2ccc(C(F)(F)F)cc2[C@@H](N(Cc2cc(C(F)(F)F)cc(C(F)(F)F)c2)C(=O)OC)C[C@H]1CC (10 µM) | 0.259 | 93% (inactive)
O=Nc1ccc(O)c2ncccc12 (10 µM) | -0.131 | 108% (inactive)
C[C@]12C=CC(=O)C=C1CC[C@@H]1[C@@H]2[C@@H](O)C[C@@]2(C)[C@H]1CC[C@]2(O)C(=O)COP(=O)(O)O [prednisolone-sodium-phosphate] (10 µM) | -0.0179 | 93.5% (inactive)
C[C@@H]1CN(CC(=O)Nc2ccc3c(c2)Cc2cccc(-c4cc(=O)cc(N5CCOCC5)o4)c2S3)C[C@H](C)O1 (10 µM) | 0.618 | 60% (active)
COc1cc(C)[nH]c(=O)c1CNC(=O)c1c(C)n([C@H](C)C2CCOCC2)c2ccccc12 (10 µM) | 0.0908 | 96.5% (inactive)
C[C@]12CCC(=O)C[C@@H]1CC[C@@H]1[C@@H]2CC[C@]2(C)[C@@H](O)CC[C@@H]12 [Dihydrotestosterone] (10 µM) | -0.034 | 110% (inactive)
CN(CCOc1ccc(CC2SC(=O)NC2=O)cc1)c1ccccn1 (stereo unspecified) [rosiglitazone] (10 µM) | 0.279 | 92.5% (inactive)
CC(=O)N[C@@H](Cc1c[nH]c2ccccc12)C(=O)OCc1cc(C(F)(F)F)cc(C(F)(F)F)c1 (10 µM) | 0.31 | 93% (inactive)
C1CCC(C(CC2CCCCN2)C2CCCCC2)CC1 (stereo unspecified) [perhexiline] (0.833333 µM) | -0.219 | 114% (inactive)
Cc1cccc(Nc2cc(Cl)nc(SCC(=O)O)n2)c1C [pirinixic-acid] (10 µM) | 0.0216 | 108% (inactive)
CC(=O)O[C@]1(C(C)=O)CC[C@H]2[C@@H]3C=C(Cl)C4=CC(=O)CC[C@]4(C)[C@H]3CC[C@@]21C [chlormadinone-acetate] (10 µM) | 0.106 | 106% (inactive)
CC[N+](CC)(CCNC(=O)C(=O)NCC[N+](CC)(CC)Cc1ccccc1Cl)Cc1ccccc1Cl [ambenonium] (10 µM) | 0.131 | 106% (inactive)
CC(C)Oc1ccc(Cc2ccc(NC3=NCCN3)cc2)cc1 (10 µM) | 0.0823 | 100% (inactive)
COc1cc2ncc(-c3ccccc3)nc2cc1OC [tyrphostin-AG-1296] (10 µM) | 0.195 | 108% (inactive)
CN1CCN(C(=O)c2cc3cc(Cl)ccc3[nH]2)CC1 (10 µM) | -0.00911 | 111% (inactive)
OCCN1CCN(CCCN2c3ccccc3Sc3ccc(Cl)cc32)CC1 [perphenazine] (0.833333 µM) | -0.0186 | 109% (inactive)
CCc1cccc2c3c([nH]c12)C(CC)(CC(=O)O)OCC3 (stereo unspecified) [etodolac] (10 µM) | -0.0116 | 115% (inactive)
Cc1cc(CCC[C@H](CC(=O)NO)C(=O)N[C@H](C(=O)N[C@H](C)c2ccccc2)C(C)(C)C)ccc1-c1ccccc1 (0.833333 µM) | -0.0923 | 102% (inactive)
CCCCc1ccc(C(N)=O)nc1 [bupicomide] (10 µM) | -0.191 | 102% (inactive)
N#C/C(=C\c1ccc(O)c(O)c1)C(=O)NCCCCc1ccccc1 (0.833333 µM) | 0.167 | 89.5% (inactive)
CCS(=O)(=O)N1CCN(c2ccc(Nc3ncc(C(N)=O)c(NC4CC4)n3)cc2)CC1 (10 µM) | 0.439 | 123% (inactive)
CN(C(=O)c1ccc(F)cc1C(F)(F)F)C1CCN(c2nnc(-c3ccnn3C)c3ccccc23)CC1 [taladegib] (10 µM) | 0.0832 | 102% (inactive)
O=S(=O)(O)NC1CCCCC1 [cyclamic-acid] (10 µM) | 0.146 | 87.5% (inactive)
Nc1nc(O)c2ncn(CCC(CO)CO)c2n1 [penciclovir] (10 µM) | 0.0743 | 93.5% (inactive)
